Screens (PubChem BioAssay)
Shown are actives, neighbours in structure and some others; about 3.3% of the full set was active somewhere.
NS1 function inh: blocks influenza NS1 protein function | AID 2326 | Potency, µM (top dose mostly 46.1 µM), for the others: at the top dose activity, positive = more growth | 270,000 tested, 0.4% active; calls by dose curve; note: actives are rising curves; nearly all actives have a fitted effect of over 50% in size
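S. cerevisiae expressing influenza A NS1, grown in glucose, washed, then diluted 1:100 into pH 6.0 -URA galactose medium with 23 nl compound. Growth recovery read as OD600; NS1-free strain serves as control.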
LmPK inh: LmPK (Leishmania mexicana) enzyme inhibition | purified LmPK, Kinase-Glo ATP luminescence, 1 h | Q27686 | 290,000 tested, 0.37% active | Potency, µM (titrated, usually from 57.5 µM), for the others: at the top dose activity change, negative = inhibition, usual class: inhibitors | AID 1721; note: % is set by controls: 0 for no effect and ±100 for the full control effect
Target sequence (Q27686 whole entry, looked up): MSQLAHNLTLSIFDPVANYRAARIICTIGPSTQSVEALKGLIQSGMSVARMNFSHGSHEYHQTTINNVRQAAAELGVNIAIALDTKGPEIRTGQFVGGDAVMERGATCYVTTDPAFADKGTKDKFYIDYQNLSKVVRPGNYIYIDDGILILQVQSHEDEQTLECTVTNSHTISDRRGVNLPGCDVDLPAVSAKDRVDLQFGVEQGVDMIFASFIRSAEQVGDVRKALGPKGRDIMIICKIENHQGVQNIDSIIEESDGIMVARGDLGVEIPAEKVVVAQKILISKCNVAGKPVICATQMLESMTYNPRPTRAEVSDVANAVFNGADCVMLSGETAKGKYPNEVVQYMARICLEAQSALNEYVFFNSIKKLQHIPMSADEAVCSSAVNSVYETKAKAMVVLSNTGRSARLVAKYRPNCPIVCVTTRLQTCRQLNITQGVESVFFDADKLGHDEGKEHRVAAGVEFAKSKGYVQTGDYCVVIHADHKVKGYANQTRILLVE
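ATP generated from ADP (0.1 mM) and PEP (0.5 mM) by 0.1 nM LmPK over 1 h at room temperature (pH 7.2 imidazole buffer) was detected by coupled luciferase luminescence. Values were normalized to uninhibited and no-enzyme wells.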
SARS PLpro yeast: blocks SARS-CoV papain-like protease in a yeast assay. AID 485353. 330,000 tested, 0.19% active. S. cerevisiae expressing SARS-CoV PLpro, growth rescue. Potency, µM (highest dose often 32.9 µM), without a hit: top-dose activity, positive = growth rescue, actives largely listed as activators; calls by dose curve; note: 0% is about no effect; nearly all actives have a fitted effect of over 55% in size
Sm TGR inh: S. mansoni TGR enzyme inhibition. Potency, µM (doses to about 114 µM), for inactives: top-dose activity change, negative = inhibition, most hits filed as inhibitors. Q962Y6. 360,000 tested, 3% active. purified TGR, DTNB reduction, TNB absorbance 405 nm; note: % is set by controls: 0 for no effect and ±100 for the full control effect; nearly all actives have a fitted effect of over 60% in size
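TGR 20 nM + NADPH 100 uM (dispensed conc.), cpd preinc 15 min RT; start with NADPH (500 uM addition) then DTNB (15 mM addition). Kinetic TNB absorbance, 405 nm filter. Four-parameter Hill fit across titration.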
RE007 growth inh: less growth of the S. pombe RE007 Vpr strain; S. pombe RE007 Vpr strain, BacTiter-Glo ATP luminescence, 24 h; Potency, µM (doses to about 92.2 µM), without a hit: at the top dose activity change, negative = less growth, actives largely listed as inhibitors; 360,000 tested, 0.21% active; AID 651644; active = well fitted falling curve with a large enough effect; inconclusive = small, poorly fitted or top-dose-only effect; inactive = no such curve, though single readings can be large or run the other way; note: % is set by controls: 0 for no effect and ±100 for the full control effect; nearly all actives have a fitted effect of over 50% in size
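Fission yeast strain RE007, carrying one chromosomally integrated HIV-1 vpr copy, was seeded at OD 0.01 in PMG+AL medium with 23 nL pinned compound. After 24 h at 30 °C and 99% humidity, viability was read by BacTiter-Glo luminescence.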
Tb PYK inh: T. brucei pyruvate kinase inhibition; Q57TT1; TbPYK enzyme, Kinase-Glo Plus ATP luminescence, 45 min; Potency, µM (series often up to 76.8 µM), for inactives: at the highest dose activity, negative = inhibition, usual class: inhibitors; 410,000 tested, 0.12% active; note: % is set by controls: 0 for no effect and ±100 for the full control effect; nearly all actives have a fitted effect of over 50% in size
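T. brucei PYK with substrate was exposed to pin-transferred compounds across a concentration series, then started with 130 uM ADP (final). After 45 min at room temperature, Kinase-Glo Plus luminescence was read, normalized and curve-fitted.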
* hit, by the source's call; [ ] = dose if it differs, or a comment. Unless noted, calls come from the whole dose curve; as a rule, active = well fitted curve in the direction sought with a large enough effect; inconclusive = small, poorly fitted or top-dose-only effect, or another doubt; inactive = no such curve, though single readings can be large; an effect the other way counts as inactive or inconclusive. Potency is the fitted concentration of half-maximal effect.

Screening CCCCOc1ccccc1C1NC(=O)NC(C)=C1C(=O)OCc1ccco1 (stereo unspecified) returned NS1 function inh 12%, LmPK inh 0%, SARS PLpro yeast 0%, Sm TGR inh 45µM*, RE007 growth inh 1% and Tb PYK inh -11%.
O=C(c1ccco1)N1CCN(C2CC(=O)N(c3ccc(F)c(Cl)c3)C2=O)CC1 (stereo unspecified) was read as NS1 function inh 2%, LmPK inh 0%, SARS PLpro yeast -9%, Sm TGR inh 20µM*, RE007 growth inh inconclusive and Tb PYK inh -13%.
`CCc1c(C)c(C#N)c2nc3ccccc3n2c1NCCOC` gave NS1 function inh -1%, LmPK inh -4%, SARS PLpro yeast -2%, Sm TGR inh 40µM*, RE007 growth inh 1% and Tb PYK inh 1%.
CCOC(=O)c1cnn(-c2ccc(C(=O)Nc3cccc(C(C)=O)c3)cc2)c1N was read as Sm TGR inh 4% and Tb PYK inh -6%.
O=C(/C=C/c1ccc([N+](=O)[O-])s1)N1CCCCC1 was read as LmPK inh 5%, SARS PLpro yeast -7%, Sm TGR inh 20µM*, RE007 growth inh inconclusive and Tb PYK inh -3%.
CCOC(=O)c1ccc(N=c2ssnc2Cl)cc1 was read as LmPK inh -12%, SARS PLpro yeast -3%, Sm TGR inh -28%, RE007 growth inh inconclusive and Tb PYK inh 35µM*.
Screening O=C(CCS(=O)(=O)c1cccc2nonc12)N1CCCc2ccccc21 returned NS1 function inh 0%, LmPK inh -1%, SARS PLpro yeast 4%, Sm TGR inh 35µM*, RE007 growth inh 16% and Tb PYK inh 2%.
Screening Cc1ccc(NC(=O)CCCn2c(=O)c3cccn3c3cccnc32)cc1C returned Sm TGR inh 2% and Tb PYK inh 5%.
Cc1cccc2sc(N(CCN3CCOCC3)C(=O)CCS(=O)(=O)c3ccccc3)nc12 was read as SARS PLpro yeast 6%, Sm TGR inh 45µM*, RE007 growth inh -7% and Tb PYK inh 0%.
`COC(=O)c1ccc(-n2c(/C=C\c3cccc(Br)c3)nc3ccccc3c2=O)cc1` gave Sm TGR inh 2% and Tb PYK inh -4%.
For CSc1ncc(/C=C2/C(=O)NC(=O)N(C3CCCCC3)C2=O)cn1 the results were NS1 function inh inconclusive, LmPK inh 12%, SARS PLpro yeast 11%, Sm TGR inh 5µM*, RE007 growth inh -24% and Tb PYK inh inconclusive.
CCN(CC)C(=O)c1cc([N+](=O)[O-])cc2c1-c1ccc([N+](=O)[O-])cc1C2=C(C#N)C#N was read as NS1 function inh 4%, LmPK inh -1%, SARS PLpro yeast 0%, Sm TGR inh 4µM*, RE007 growth inh -3% and Tb PYK inh -1%.
`Cc1ccc(NS(=O)(=O)c2ccc(CCC(=O)NCc3ccccn3)cc2)cc1` gave NS1 function inh 3%, LmPK inh 3%, SARS PLpro yeast 1%, RE007 growth inh 2% and Tb PYK inh 2%.
Cc1ccc2nc(CN3CCN(S(=O)(=O)c4ccc(F)cc4)CC3)oc2c1 was read as Sm TGR inh -2% and Tb PYK inh -6%.
`O=C(O)c1cccc(Nc2ccc3nonc3c2[N+](=O)[O-])c1` gave NS1 function inh 14%, LmPK inh 0%, SARS PLpro yeast 5%, Sm TGR inh inconclusive, RE007 growth inh -2% and Tb PYK inh 7%.
CCOC(=O)c1c(NC(=O)Nc2ccc(F)cc2)sc(C(=O)N(C)C)c1C was read as Sm TGR inh 1% and Tb PYK inh -4%.
Cc1c(C)c2cc(Cl)c(O)c(CN3CCCCC3)c2oc1=O was read as NS1 function inh 6%, LmPK inh 4%, SARS PLpro yeast -2%, Sm TGR inh -11%, RE007 growth inh -5% and Tb PYK inh 5%.
Screening CCc1ccc2oc(-c3cc(N)ccc3O)nc2c1 returned NS1 function inh inconclusive, LmPK inh inconclusive, SARS PLpro yeast 12%, Sm TGR inh -14%, RE007 growth inh inconclusive and Tb PYK inh -21%.
`Cc1ccc(N(Cc2cc(=O)[nH]c3ccccc23)C(=O)CCl)c(C)c1` gave NS1 function inh -3%, LmPK inh 2%, SARS PLpro yeast -1%, Sm TGR inh 13µM*, RE007 growth inh 6% and Tb PYK inh -13%.
Screening CC1(C)CC(=O)C(C(c2cccc(O)c2O)C2C(=O)CC(C)(C)CC2=O)C(=O)C1 returned NS1 function inh 13%.
`CCCc1cc(=O)[nH]c(SCC(=O)c2cc(C)n(CC(F)(F)F)c2C)n1` gave LmPK inh 0%, SARS PLpro yeast 1%, Sm TGR inh -8%, RE007 growth inh -2% and Tb PYK inh -4%.
Screening O=C1NC(c2cccc([N+](=O)[O-])c2)=CCN1c1ccccc1O returned NS1 function inh 0%, LmPK inh 1%, SARS PLpro yeast 7%, Sm TGR inh 45µM*, RE007 growth inh -10% and Tb PYK inh -1%.
`O=C(c1ccccc1)N1c2nc(-c3ccco3)nn2C2(CCCCC2)[C@@H]2CCCC[C@@H]21` gave Sm TGR inh inconclusive and Tb PYK inh 2%.
Screening COc1ccc(OC)c(CNC(=O)C2CCN(c3nc4ccccc4nc3C(F)(F)F)CC2)c1 returned Sm TGR inh 12% and Tb PYK inh -10%.
COCCNC(=O)CCCn1c(SCc2ccccc2C)nc2c(sc3ccccc32)c1=O was read as Sm TGR inh -1% and Tb PYK inh -5%.
`Cc1ccc(C)c(C(Nc2ccccc2)c2ccc3ccc(C)nc3c2O)c1` (stereo unspecified) gave RE007 growth inh 17%.
Screening C=CCN1C(C(=O)c2ccccc2)=C(OC(=O)COc2ccccc2)c2ccccc2S1(=O)=O returned NS1 function inh -47%, LmPK inh 0%, SARS PLpro yeast -94%, Sm TGR inh 11µM*, RE007 growth inh inconclusive and Tb PYK inh -9%.
Screening COc1ccc(C(C)=O)cc1Cn1c(=O)cc(C)[nH]c1=O returned NS1 function inh -12%, LmPK inh -5%, SARS PLpro yeast 6%, Sm TGR inh 40µM*, RE007 growth inh -6% and Tb PYK inh 0%.
For CC(C)c1ccc(NC(=O)CN2C(=O)COc3ccc(S(=O)(=O)N4CCCCCC4)cc32)cc1 the results were Sm TGR inh 1% and Tb PYK inh -11%.
